This passage reports AC50 and activity, negative = inhibition results from PubChem BioAssay AID1851 (National Center for Advancing Translational Sciences (NCATS), 2009).

Values joined by “and” are separate entries in the source; they are usually repeats but may differ in a detail not shown here. Equal entries are not always repeated. About 5,700 (36%) of roughly 16,000 compounds were called active. Inconclusive results (about 24%) are left out. The list shows a part of the results. Values without a mark were called inactive. The call rests on the fitted dose curve; in most records, active means well fitted curve in the direction sought with a large enough effect; inconclusive means small, poorly fitted or top-dose-only effect, or effect the other way; inactive means no such curve, though single readings can be large or run the other way.
On the % scale 0 is the no-effect control and ±100 the full control effect.

Sequence of Cytochrome P450 1A2 (Homo sapiens) (P05177 whole entry, looked up): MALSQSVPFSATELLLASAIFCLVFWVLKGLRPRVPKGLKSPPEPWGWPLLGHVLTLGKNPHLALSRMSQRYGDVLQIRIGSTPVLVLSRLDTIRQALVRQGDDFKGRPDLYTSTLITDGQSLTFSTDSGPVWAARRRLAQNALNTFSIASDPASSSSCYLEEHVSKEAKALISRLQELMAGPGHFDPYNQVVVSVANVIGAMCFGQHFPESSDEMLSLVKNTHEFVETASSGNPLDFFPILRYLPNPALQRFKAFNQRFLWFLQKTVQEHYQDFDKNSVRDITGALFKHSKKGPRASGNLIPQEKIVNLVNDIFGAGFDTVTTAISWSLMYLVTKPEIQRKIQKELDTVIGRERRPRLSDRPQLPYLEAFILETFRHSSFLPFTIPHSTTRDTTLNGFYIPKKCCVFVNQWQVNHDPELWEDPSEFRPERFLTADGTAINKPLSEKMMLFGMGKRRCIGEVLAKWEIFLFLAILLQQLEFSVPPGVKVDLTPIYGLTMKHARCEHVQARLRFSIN

This assay has as its target Cytochrome P450 1A2 (Homo sapiens) (UniProt P05177). The assay is described as follows: Cytochrome panel assay with activity outcomes. The following applies: recombinant CYP, pro-luciferin dealkylation, luminescence, p450-cyp1a2; series mostly up to 57.1 µM.
Consider `Cc1noc(C)c1C(=O)N1CCC2(CCCN(C(c3ccccc3)c3ccccc3)C2)CC1`, for which the AC50 – broadly, the concentration giving half of the maximal activity seen – is “inactive”.

In the case of `CCc1nc2c(c(SC)nn2-c2ccccc2)c(N)c1C(=O)OC`, the AC50 is 0.631 µM (active).

As for `CN1CCN(CCCN2c3ccccc3Sc3ccc(Cl)cc32)CC1`, the AC50 is 1 µM (active) and 2.51 µM (active).

Turning to `CCOC(=O)c1c(NC(=S)Nc2ccccc2)sc2c1CCN(CCc1ccccc1)C2`, the half-maximal activity concentration (AC50) is 15.8 µM (active).

As to `N[C@H](C(=O)O)[C@@H]1C[C@@H]1C(=O)O`, the AC50 entry is “inactive”.

In the case of `N=c1n(-c2ccccc2)c(O)cc(=O)n1-c1ccccc1`, the AC50 entry is “inactive”.

Turning to `CC(=O)NCCNc1nc(-c2ccc(N(C)C)cc2)nc2ccccc12`, the AC50 is 3.16 µM (active).

Take `CN(C)CCCNc1ncnc2nc[nH]c12`: the activity, negative = inhibition is -16.6% [at 11.4 µM].

For the compound `COc1ccccc1NC(=O)c1nn(-c2cccc(C(F)(F)F)c2)ccc1=O`, the AC50 was 5.01 µM (active).

Turning to `Cc1cnc(CNc2ncncc2-c2ccccc2C(F)(F)F)cn1`, the AC50 result is “inactive”.

`COC(=O)c1[nH]c2cc(OC)ccc2c1NC(=O)CCN1CCSCC1`: the AC50 is 1.41 µM (active).

As for `CCN(CC)CCC(=O)Nc1ccc2c(c1)N(C(=O)CN(CC)CC)c1ccccc1CC2`, the AC50 result was “inactive”.

With `Cc1c(NC(=O)CSc2nnc3c4ccccc4n(CCc4ccccc4)c3n2)c(=O)n(-c2ccccc2)n1C`, the AC50 entry was “inactive”.

In the case of `COc1ccc(CNC(=O)C(c2ccc(C)cc2)N(Cc2cccs2)C(=O)c2ccc3c(c2)OCCO3)cc1` (centres undefined), the AC50 result is “inactive”.

`COc1cc(C2C(C(=O)OCCC#N)=C(C)NC3=C2S(=O)(=O)c2ccccc23)cc(OC)c1OC` (centres undefined): the AC50 result is “inactive”.

`CC1(C)N=C(N)N=C(N)N1CCCCc1ccccc1`: the activity, negative = inhibition was -4.32% [at 2.29 µM].

As for `S=C(Nc1ccc2c(c1)Cc1ccccc1-2)Nc1ccc2c(c1)Cc1ccccc1-2`, the AC50 was 0.2 µM (active).

Consider `Cc1ccc(N(CCC#N)C(=O)CSc2ccc3c(c2)OCCO3)cc1`, for which the AC50 was 2 µM (active).

On to `Cc1ccc(C(=O)NCCNc2ccc(Cl)cc2[N+](=O)[O-])o1`, for which the AC50 was 2 µM (active).

For `O=C(CCNC(=O)c1ccccc1)OCN1C(=O)c2ccccc2C1=O`, the AC50 is 2.24 µM (active).

For `N#Cc1cccc(-c2ccc3ncnc(NCc4cccs4)c3c2)c1`, the AC50 is 0.1 µM (active).

`O=C1COC(c2ccccc2O)=NN1CCCN1CCCC1`: the activity, negative = inhibition is -13.6% [at 11.4 µM].

For `CCOC(=O)CCN1C(=O)[C@H]2[C@H]3[C@H](O)[C@H](O)C/C(=N/OCC(C)C)[C@@H]3CC[C@@H]2C1=O`, the activity, negative = inhibition was -8.45% [at 11.4 µM].

For the compound `CN(C)c1ncc2nc(CCc3ccccc3)c(=O)n(CCc3ccccc3)c2n1`, the AC50 is 6.31 µM (active).

With `NS(=O)(=O)c1cc(Cl)c(Cl)c(S(N)(=O)=O)c1`, the AC50 entry is “inactive”.

On to `N=c1ccn2c(n1)O[C@H]1[C@@H](OP(=O)(O)O)[C@H](CO)O[C@H]12`, for which the activity, negative = inhibition was -3.14% [at 2.29 µM].

With `COc1ccccc1NC(=O)CN1CCN(C2c3ccccc3-c3ccccc32)CC1`, the AC50 is 15.8 µM (active).

`CCNc1ncc2nc(-c3ccccc3)c(=O)n(C3CC3)c2n1`: the AC50 is 2.51 µM (active).

Turning to `Cc1cnc(CNc2cc(-c3ccccc3Cl)ncn2)cn1`, the AC50 is 15.8 µM (active).

Regarding `O=C1Nc2cc(Cl)c(Cl)cc2N(O)N1c1ccc(Cl)c(Cl)c1`, the AC50 result was “inactive”.

Turning to `CC(C)NC(=O)N1CCCC2(CCN(C(=O)c3cccn3C)CC2)C1`, the AC50 result was “inactive”.

Regarding `COC(=O)c1ccccc1NC(=O)c1ccc(F)cc1`, the AC50 is 0.2 µM (active).

On to `COC(=O)[C@]1(C)CCC(c2ccc(C)cc2)=C(CC(=O)O)C1`, for which the activity, negative = inhibition is -8.38% [at 2.29 µM].

On to `COC(=O)[C@H](CCSC)NC(=O)C/C=C\[C@@H](C)[C@@H](CO)OC`, for which the activity, negative = inhibition is -1.07% [at 11.4 µM].

With `N[C@@H](CSCc1ccccc1)C(=O)O`, the activity, negative = inhibition was -9.6% [at 11.4 µM].

Consider `CN(N=O)C(=O)N[C@H]1[C@@H](O)[C@H](O)[C@H](CO)O[C@@H]1O`, for which the activity, negative = inhibition is -6.54% [at 25.6 µM].

Regarding `O=C(O)C1CC2(C1)CC(C(=O)O)C2` (centres undefined), the activity, negative = inhibition was -6.34% [at 2.29 µM].

For the compound `O=c1cnc2cnc(Nc3ccccc3)nc2n1Cc1cccs1`, the AC50 is 1 µM (active).

For `C[C@@H](C(=O)Nc1ccc2ccccc2c1)[C@@H]1C[C@@]1(C)[C@@H](NC(=O)c1ccncc1Cl)c1ccccc1`, the AC50 was 25.1 µM (active).

With `CN1CCc2c(c3c(n2C)CCN(C)[C@H]3c2ccccc2F)[C@@H]1c1ccccc1F`, the AC50 result was “inactive”.

Regarding `CCN1CCC[C@H]1CNC(=O)c1cc(S(N)(=O)=O)ccc1OC`, the AC50 result is “inactive”.

As for `CCOc1ccc2ccccc2c1C(=O)N[C@@H]1C(=O)N2[C@@H]1SC(C)(C)[C@@H]2C(=O)O`, the AC50 result was “inactive”.

Take `COc1ccc2nc3oc(C(=O)NCc4cccs4)cc3cc2c1`: the AC50 is 2 µM (active).

Regarding `CCN(CC(=O)O)CC(=O)O`, the activity, negative = inhibition is -5.21% [at 11.4 µM].

For `Cc1cccc(C)c1NC(=O)/C(C#N)=C/c1cccs1`, the AC50 was 12.6 µM (active).

As to `Clc1cccc(Cl)c1CSc1nnc(/C=C/c2ccccc2)o1`, the AC50 was 4.47 µM (active).

Regarding `OCCN1CCN(CCOc2cccc(Cl)c2)CC1`, the AC50 result is “inactive”.

Turning to `CC(=O)N=c1sccn1CC(=O)c1ccc([N+](=O)[O-])cc1`, the AC50 is 22.4 µM (active).

For the compound `CN(Cc1ccco1)c1nc(-c2ccoc2)nc2ccccc12`, the AC50 was 0.398 µM (active).

For the compound `O=C(c1cnccn1)N1CCC2(CC1)CN(Cc1cc(C(F)(F)F)cc(C(F)(F)F)c1)C2`, the AC50 entry is “inactive”.

For the compound `Cc1ccccc1Oc1ncnc2sccc12`, the AC50 is 12.6 µM (active).

Turning to `CS(=O)(=O)N1CCC2(CCN(Cc3nccs3)CC2)CC1`, the AC50 result is “inactive”.

As to `CCN1C(=O)c2cccc3c(NC(=O)c4cccc(N5C(=O)CCC5=O)c4)ccc1c23`, the AC50 result is “inactive”.

Take `COc1ccc(-n2nnnc2SCC(=O)Nc2ccccc2)cc1`: the AC50 is 6.31 µM (active).

Turning to `CN(C)S(=O)(=O)c1ccc(NC(=O)COC(=O)c2ccccn2)cc1`, the AC50 entry was “inactive”.

On to `CC(=O)Nc1cc(S(=O)(=O)Nc2ccccc2)c(C)cc1C`, for which the AC50 result is “inactive”.

Take `O=C(O)[C@@H]1[C@@H](C(=O)Nc2ccccc2)[C@@H]2C=C[C@@H]1O2`: the activity, negative = inhibition is -18.1% [at 2.29 µM].

For the compound `CO/N=C(/C)CCC(=O)OC[C@@H]1O[C@H](C#Cc2ccccc2)C=C[C@@H]1Oc1ccc(C)cc1`, the activity, negative = inhibition was -10.1% [at 11.4 µM].

As for `O=C(O)[C@@H]1C[C@@H](C(=O)O)N1`, the AC50 is 31.6 µM (active).

For the compound `C#CCCCO/N=C1/C[C@@H](O)[C@@H](O)[C@@H]2[C@@H]3C(=O)N([C@@H](C)c4ccccc4)C(=O)[C@H]3CC[C@@H]12`, the activity, negative = inhibition was -1.14% [at 11.4 µM].

For `COc1ccc2c(c1)-c1ccccc1S(=O)(=O)N2C(C)=O`, the AC50 is 20 µM (active).

In the case of `O=C(O)CNCCc1ccccc1`, the activity, negative = inhibition is -1.5% [at 11.4 µM].

As to `O=C(CSCc1ccccc1Cl)NN1C(=O)c2ccccc2C1=O`, the AC50 was 14.1 µM (active).

For `COC(=O)N1CCC[C@@]2(CCN(C(=O)Nc3cccc(C#N)c3)C2)C1`, the AC50 result is “inactive”.

For the compound `CC(NC(=O)Cc1ccc(F)cc1)c1ccccc1` (centres undefined), the AC50 entry was “inactive”.

As for `N#C/C(=C\c1ccc(O)c(O)c1)C(=O)NCCCc1ccccc1`, the AC50 is 12.6 µM (active).

As to `O=C(Cn1nnc2ccccc21)N1CCCCC1`, the AC50 entry was “inactive”.

Consider `O=c1c(-c2ccccc2)nc2cnc(N3CCOCC3)nc2n1C[C@H]1CCCO1`, for which the AC50 was 3.16 µM (active).

Take `Fc1ccc(-c2[nH]ncc2-c2nnnn2-c2ccccc2)c(F)c1`: the AC50 entry was “inactive”.

Consider `CN(C)S(=O)(=O)c1ccc(Nc2ccc(O)c3c2C(=O)c2c([N+](=O)[O-])ccc(O)c2C3=O)cc1`, for which the half-maximal activity concentration (AC50) is 0.126 µM (active).

In the case of `O=C(CCn1nc(-c2ccc(Cl)cc2)ccc1=O)N1CCOCC1`, the AC50 entry was “inactive”.

Turning to `CO[C@@H]1COC(=O)C/C=C\[C@H](C)COC(=O)[C@H](C)NC(=O)C/C=C\[C@H]1C`, the activity, negative = inhibition is -3.56% [at 11.4 µM].

In the case of `Cc1cc(NC(=O)CN2C(=O)NC(C)(c3ccc(OC(F)F)cc3)C2=O)no1` (centres undefined), the AC50 entry was “inactive”.

As to `COc1ccccc1CNc1ncnc2ccc(-c3ccc4c(c3)OCO4)cc12`, the AC50 was 0.794 µM (active).

`O=C(NN=C1C2CC3CC(C2)CC1C3)c1ccncc1`: the AC50 result is “inactive”.

With `CS(=O)(=O)Nc1cccc(-c2cncnc2Nc2ccc(F)cc2)c1`, the AC50 is 5.01 µM (active).

For the compound `Cc1nc(NC(=O)c2ccccc2)sc1-c1csc(Nc2cccc(F)c2)n1`, the AC50 is 11.2 µM (active).

With `ON(CCc1ccccn1)Cc1ccccc1`, the AC50 was 2.51 µM (active).

In the case of `OCCSCc1ccccc1`, the activity, negative = inhibition was -13% [at 11.4 µM].

For `CN1CCN(c2ccnc(-c3ccc(N(C)C)cc3)n2)CC1`, the AC50 was 0.794 µM (active).

For the compound `Cc1ccc(C(=O)N/N=C\c2cccn2C)cn1`, the AC50 is 12.6 µM (active).

On to `C[C@@H]1CC[C@H]2C(=O)NC[C@@H](O)CN2[C@@H]1c1ccc(Br)cc1`, for which the activity, negative = inhibition is -9.06% [at 11.4 µM].

In the case of `CCOC(=O)c1ccccc1Oc1c(F)c(F)nc(NCCO)c1F`, the AC50 was 8.91 µM (active).

For the compound `Cc1cnc(CNc2ccnc(-c3c(C)noc3C)n2)cn1`, the half-maximal activity concentration (AC50) is 12.6 µM (active).

On to `O=C(O)C1=C/C(=C(/c2ccccc2)c2cc(C(=O)O)c(O)c3ccccc23)c2ccccc2C1=O`, for which the activity, negative = inhibition is -21.5% [at 11.4 µM] and -13.1% [at 11.4 µM].

`Brc1ccccc1OCCOCCOc1cccc2cccnc12`: the half-maximal activity concentration (AC50) was 2.24 µM (active).

`N=C1CCC[C@@H]1C(=S)SCCC(N)=O`: the AC50 was 3.16 µM (active).

As for `COc1ccc(-c2csc(N3C(=N)SCC3=O)n2)cc1`, the AC50 is 0.631 µM (active).

On to `COc1ccc(-c2cc(C3CCN(c4ccc(C(C)=O)cc4[N+](=O)[O-])CC3)[nH]n2)cc1`, for which the AC50 was 7.08 µM (active).

Take `CC1CCN(CC(=O)Nc2cccc([N+](=O)[O-])c2)CC1`: the AC50 entry is “inactive”.

Turning to `c1ccc(SCCc2ccncc2)cc1`, the AC50 is 447 nM (active) and 200 nM (active).

Regarding `Cc1cc(C(F)F)n2nc(C(=O)Nc3cccnc3Cl)nc2n1`, the AC50 entry was “inactive”.

`Cc1cc(N(CN2CCCC2=O)C(=O)c2ccc(F)cc2)no1`: the AC50 entry was “inactive”.

As for `COc1cc(/C=N/NC(=O)c2cccc([N+](=O)[O-])c2)ccc1OCc1ccc(C)cc1`, the AC50 entry was “inactive”.

On to `O=C(Nc1cccc2[nH]ncc12)c1ccc(F)cc1`, for which the AC50 is 7.08 µM (active).

Regarding `Cc1ccc(/C=N\Nc2nc3ccc(Cl)cc3[nH]2)o1`, the AC50 was 2 µM (active).

Consider `Nc1ccccc1Oc1ncc(C(F)(F)F)cc1Cl`, for which the AC50 is 2.82 µM (active).

Turning to `N#Cc1cccc(-c2nc(N3CCNCC3)c3ccccc3n2)c1`, the AC50 was 2.51 µM (active).

For `Cc1ccc(-n2nc3c(c2NC(=O)c2cccs2)CSC3)cc1`, the AC50 was 1.58 µM (active).
